What all share (test): DAPPL (digital affinity profiling via proximity ligation, sequencing); 10 mM Tris-HCl pH 7.5, 50 mM NaCl, 1 mM DTT, 4% glycerol, room temperature, 30 min; GST-TFs on glutathione beads, 16-mer random dsDNA library, 0.1% formaldehyde crosslink after washing; high values mean tight binding
Conditions in all cases: protein: recombinant; tags: N-terminal GST; dsDNA, one strand shown

One assay addresses T1, FEV (Homo sapiens, UniProt Q99581 1-238).
T1 sequence: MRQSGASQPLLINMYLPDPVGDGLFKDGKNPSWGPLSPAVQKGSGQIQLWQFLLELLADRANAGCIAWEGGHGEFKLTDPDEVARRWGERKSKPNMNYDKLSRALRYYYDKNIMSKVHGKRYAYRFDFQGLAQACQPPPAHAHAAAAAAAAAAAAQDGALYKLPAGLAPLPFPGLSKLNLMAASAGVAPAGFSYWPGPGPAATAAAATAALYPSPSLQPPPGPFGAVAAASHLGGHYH
Put shortly:
(§1)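 In yeast, human transcription factors were expressed with a GST fusion, then pulled down on glutathione beads and given DNA barcodes. Pooled with a tag-only sample, they were exposed to 200 nmole of a 16-mer random double-stranded DNA library (Tris/NaCl/DTT/glycerol buffer, room temperature, 30 min), washed, crosslinked with 0.1% formaldehyde, proximity-ligated using BsaI/T4 ligase for 1 h at 37 °C, PCR-amplified and read on an Illumina NextSeq500. Each hexamer's frequency of reads for a factor, divided by the matching frequency for the tag-only sample, gives the binding signal.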

In a further assay the target is ETV5 (Homo sapiens, UniProt P41161 1-510). A digest of the protocol:
as §1

A further assay addresses T2, SPIC (Homo sapiens, UniProt Q8N5J4 1-248).
T2 sequence: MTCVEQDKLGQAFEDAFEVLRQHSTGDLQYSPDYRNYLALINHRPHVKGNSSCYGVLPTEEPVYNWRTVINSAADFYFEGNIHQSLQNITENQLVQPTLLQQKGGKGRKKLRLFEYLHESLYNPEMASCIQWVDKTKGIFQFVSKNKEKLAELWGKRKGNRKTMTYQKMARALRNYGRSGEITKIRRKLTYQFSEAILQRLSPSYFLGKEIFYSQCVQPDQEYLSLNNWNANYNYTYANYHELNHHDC
A digest of the protocol:
as §1

In another assay the target is ELF4 (Homo sapiens, UniProt Q99607 1-663). Put shortly:
as §1

The target of another assay is T3, ELK4 (Homo sapiens, UniProt P28324-2 1-405).
T3 sequence: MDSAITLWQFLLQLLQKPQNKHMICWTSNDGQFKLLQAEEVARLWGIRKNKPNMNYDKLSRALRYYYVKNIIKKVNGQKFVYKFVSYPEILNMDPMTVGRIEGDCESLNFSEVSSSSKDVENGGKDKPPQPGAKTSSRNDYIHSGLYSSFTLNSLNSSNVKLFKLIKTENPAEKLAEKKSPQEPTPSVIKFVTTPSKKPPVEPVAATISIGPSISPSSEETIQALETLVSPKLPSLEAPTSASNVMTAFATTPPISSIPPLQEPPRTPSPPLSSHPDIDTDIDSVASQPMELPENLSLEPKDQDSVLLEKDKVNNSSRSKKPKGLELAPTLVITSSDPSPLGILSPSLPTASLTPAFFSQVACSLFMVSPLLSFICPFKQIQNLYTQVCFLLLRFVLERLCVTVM
Put shortly:
as §1

For the next assay, the target named is T4, ETV2 (Homo sapiens, UniProt O00321 1-342).
T4 sequence: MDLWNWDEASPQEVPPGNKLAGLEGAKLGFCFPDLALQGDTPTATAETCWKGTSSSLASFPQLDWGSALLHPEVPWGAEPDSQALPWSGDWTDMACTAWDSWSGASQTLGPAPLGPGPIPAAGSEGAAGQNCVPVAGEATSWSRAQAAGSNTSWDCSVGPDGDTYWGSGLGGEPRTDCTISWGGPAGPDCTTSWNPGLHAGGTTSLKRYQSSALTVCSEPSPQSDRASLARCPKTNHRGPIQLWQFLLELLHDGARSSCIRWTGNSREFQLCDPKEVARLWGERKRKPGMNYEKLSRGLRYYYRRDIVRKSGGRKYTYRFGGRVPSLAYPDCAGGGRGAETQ
Put shortly: as §1

In the next assay the target is T5, ELF3 (Homo sapiens, UniProt P78545 1-371).
T5 sequence: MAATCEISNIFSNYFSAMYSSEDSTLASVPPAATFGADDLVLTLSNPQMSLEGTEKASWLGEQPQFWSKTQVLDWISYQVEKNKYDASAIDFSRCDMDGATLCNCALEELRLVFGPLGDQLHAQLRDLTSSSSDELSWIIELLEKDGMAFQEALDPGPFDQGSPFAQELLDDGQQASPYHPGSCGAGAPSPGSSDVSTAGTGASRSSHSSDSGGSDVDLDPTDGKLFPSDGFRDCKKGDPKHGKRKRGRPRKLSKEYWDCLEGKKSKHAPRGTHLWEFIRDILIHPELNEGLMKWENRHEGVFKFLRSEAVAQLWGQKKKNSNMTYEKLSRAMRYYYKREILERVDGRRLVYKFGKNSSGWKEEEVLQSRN
Put shortly: as §1

In another assay the target is ETV1 (Homo sapiens, UniProt P50549 1-477). A digest of the protocol:
as §1

ETV5, sequence (P41161 whole entry): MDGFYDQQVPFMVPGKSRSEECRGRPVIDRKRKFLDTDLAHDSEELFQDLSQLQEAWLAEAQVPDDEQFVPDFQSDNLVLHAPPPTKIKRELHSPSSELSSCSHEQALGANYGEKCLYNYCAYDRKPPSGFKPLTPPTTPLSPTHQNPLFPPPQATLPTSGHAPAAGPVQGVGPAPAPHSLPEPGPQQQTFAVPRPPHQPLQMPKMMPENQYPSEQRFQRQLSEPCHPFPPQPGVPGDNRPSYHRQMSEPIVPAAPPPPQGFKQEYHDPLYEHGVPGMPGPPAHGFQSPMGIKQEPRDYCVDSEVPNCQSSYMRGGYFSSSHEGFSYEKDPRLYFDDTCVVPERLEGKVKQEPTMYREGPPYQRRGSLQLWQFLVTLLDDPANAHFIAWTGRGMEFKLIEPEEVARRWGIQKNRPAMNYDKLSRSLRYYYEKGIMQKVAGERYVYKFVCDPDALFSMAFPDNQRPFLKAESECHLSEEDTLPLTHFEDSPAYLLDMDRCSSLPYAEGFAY
ELF4, sequence (Q99607 whole entry): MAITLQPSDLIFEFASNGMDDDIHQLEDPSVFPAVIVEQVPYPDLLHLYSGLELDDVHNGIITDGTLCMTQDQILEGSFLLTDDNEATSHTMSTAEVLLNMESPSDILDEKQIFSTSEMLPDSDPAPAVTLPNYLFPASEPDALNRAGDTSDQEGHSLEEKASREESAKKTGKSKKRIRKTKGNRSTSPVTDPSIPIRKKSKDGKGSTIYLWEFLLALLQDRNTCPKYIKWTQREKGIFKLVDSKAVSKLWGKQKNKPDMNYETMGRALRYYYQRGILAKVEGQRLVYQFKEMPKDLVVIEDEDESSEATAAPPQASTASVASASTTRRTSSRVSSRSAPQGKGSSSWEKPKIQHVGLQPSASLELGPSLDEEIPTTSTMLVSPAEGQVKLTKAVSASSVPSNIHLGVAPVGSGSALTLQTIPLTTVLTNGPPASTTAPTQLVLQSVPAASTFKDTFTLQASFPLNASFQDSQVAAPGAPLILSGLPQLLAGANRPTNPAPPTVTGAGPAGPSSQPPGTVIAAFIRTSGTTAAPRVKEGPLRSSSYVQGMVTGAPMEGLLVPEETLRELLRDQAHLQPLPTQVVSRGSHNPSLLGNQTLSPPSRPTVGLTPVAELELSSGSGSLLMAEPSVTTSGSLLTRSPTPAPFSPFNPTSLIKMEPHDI
ETV1, sequence (P50549 whole entry): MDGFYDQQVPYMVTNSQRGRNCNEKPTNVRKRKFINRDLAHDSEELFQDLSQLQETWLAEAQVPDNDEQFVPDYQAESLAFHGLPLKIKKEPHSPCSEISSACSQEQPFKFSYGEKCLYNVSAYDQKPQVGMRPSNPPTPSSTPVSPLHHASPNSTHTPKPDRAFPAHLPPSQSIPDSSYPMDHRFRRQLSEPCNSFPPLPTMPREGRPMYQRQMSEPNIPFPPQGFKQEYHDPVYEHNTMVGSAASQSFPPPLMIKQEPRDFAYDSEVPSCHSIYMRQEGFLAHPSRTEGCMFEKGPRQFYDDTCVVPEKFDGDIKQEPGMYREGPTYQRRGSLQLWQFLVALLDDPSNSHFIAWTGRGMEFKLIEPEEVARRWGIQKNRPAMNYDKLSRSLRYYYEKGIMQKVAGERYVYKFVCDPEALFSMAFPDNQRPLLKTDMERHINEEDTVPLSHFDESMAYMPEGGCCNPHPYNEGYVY

Regarding CACATA, the binding signal with FEV is 1.1 fold enrichment (6-mer frequency, TF over GST control); with ETV5, 1.1 fold enrichment (6-mer frequency, TF over GST control); with SPIC it was 1.07 fold enrichment (6-mer frequency, TF over GST control); in the assay with ELF4, 1.1 fold enrichment (6-mer frequency, TF over GST control); with ELK4, 1.07 fold enrichment (6-mer frequency, TF over GST control); with ETV2, 1.18 fold enrichment (6-mer frequency, TF over GST control). Moreover, the binding signal was 1.11 fold enrichment (6-mer frequency, TF over GST control) with ELF3 and 1.05 fold enrichment (6-mer frequency, TF over GST control) with ETV1.
As for GCTACC, the binding signal is 1.18 fold enrichment (6-mer frequency, TF over GST control) with FEV; 1.17 fold enrichment (6-mer frequency, TF over GST control) in the assay with ETV5; 1.23 fold enrichment (6-mer frequency, TF over GST control) with SPIC; 1.24 fold enrichment (6-mer frequency, TF over GST control) in the assay with ELF4; 1.04 fold enrichment (6-mer frequency, TF over GST control) with ELK4; 1.08 fold enrichment (6-mer frequency, TF over GST control) with ETV2. In addition, the binding signal was 1.1 fold enrichment (6-mer frequency, TF over GST control) with ELF3 and 1.26 fold enrichment (6-mer frequency, TF over GST control) with ETV1.
In the case of GATACG, the binding signal with FEV is 1.08 fold enrichment (6-mer frequency, TF over GST control); with ETV5 it was 1.1 fold enrichment (6-mer frequency, TF over GST control); in the assay with SPIC, 1.2 fold enrichment (6-mer frequency, TF over GST control); in the assay with ELF4 it was 1.07 fold enrichment (6-mer frequency, TF over GST control); in the assay with ELK4, 1.13 fold enrichment (6-mer frequency, TF over GST control); in the assay with ETV2, 1.06 fold enrichment (6-mer frequency, TF over GST control). Moreover, the binding signal is 1.09 fold enrichment (6-mer frequency, TF over GST control) with ELF3 and 1.1 fold enrichment (6-mer frequency, TF over GST control) in the assay with ETV1.
For ACTGAC, the binding signal is 1.26 fold enrichment (6-mer frequency, TF over GST control) in the assay with FEV; 1.19 fold enrichment (6-mer frequency, TF over GST control) with ETV5; 1.24 fold enrichment (6-mer frequency, TF over GST control) in the assay with SPIC; 1.23 fold enrichment (6-mer frequency, TF over GST control) with ELF4; 1.11 fold enrichment (6-mer frequency, TF over GST control) with ELK4; 1.3 fold enrichment (6-mer frequency, TF over GST control) in the assay with ETV2. In addition, the binding signal with ELF3 is 1.14 fold enrichment (6-mer frequency, TF over GST control); with ETV1 it was 1.25 fold enrichment (6-mer frequency, TF over GST control).
Take TGTCTG: the binding signal is 1.15 fold enrichment (6-mer frequency, TF over GST control) with FEV; 1.09 fold enrichment (6-mer frequency, TF over GST control) with ETV5; 1.33 fold enrichment (6-mer frequency, TF over GST control) with SPIC; 1.04 fold enrichment (6-mer frequency, TF over GST control) with ELF4; 1.02 fold enrichment (6-mer frequency, TF over GST control) in the assay with ELK4; 1.21 fold enrichment (6-mer frequency, TF over GST control) with ETV2. Further, the binding signal is 1.21 fold enrichment (6-mer frequency, TF over GST control) with ELF3 and 1.04 fold enrichment (6-mer frequency, TF over GST control) with ETV1.
For TGACGC, the binding signal in the assay with FEV is 1.13 fold enrichment (6-mer frequency, TF over GST control); with ETV5 it was 1.28 fold enrichment (6-mer frequency, TF over GST control); with SPIC it was 1.18 fold enrichment (6-mer frequency, TF over GST control); with ELF4, 1.37 fold enrichment (6-mer frequency, TF over GST control); in the assay with ELK4 it was 1.3 fold enrichment (6-mer frequency, TF over GST control); with ETV2, 1.18 fold enrichment (6-mer frequency, TF over GST control). Moreover, the binding signal in the assay with ELF3 is 1.11 fold enrichment (6-mer frequency, TF over GST control); with ETV1 it was 1.07 fold enrichment (6-mer frequency, TF over GST control).
For GTTTCA, the binding signal with FEV is 1.31 fold enrichment (6-mer frequency, TF over GST control); with ETV5, 1.26 fold enrichment (6-mer frequency, TF over GST control); with SPIC it was 1.06 fold enrichment (6-mer frequency, TF over GST control); with ELF4 it was 1.33 fold enrichment (6-mer frequency, TF over GST control); in the assay with ELK4 it was 1.28 fold enrichment (6-mer frequency, TF over GST control); with ETV2, 1.15 fold enrichment (6-mer frequency, TF over GST control). For the same sequence, the binding signal is 1.28 fold enrichment (6-mer frequency, TF over GST control) in the assay with ELF3 and 1.43 fold enrichment (6-mer frequency, TF over GST control) with ETV1.

The record behind these values is paper PMC7862700, “An all-to-all approach to the identification of sequence-specific readers for epigenetic DNA modifications on cytosine”.
